The nature of test [1]: qHTS for Inhibitors of the Functional Ribonucleoprotein Complex (vRNP) of Lassa (LASV) Arenavirus: LASV Primary Screen - GLuc reporter signal (AID 1347082; calls by dose curve; tested in HEK293 reporter line; note: nearly all actives have a fitted effect of over 60% in size; note: potency is the fitted concentration of half-maximal effect; for activity change, negative = inhibition: % is set by controls: 0 for no effect and ±100 for the full control effect).
Test [2] addresses Nucleoprotein (Lymphocytic choriomeningitis virus (strain Armstrong)) (UniProt P09992). Description: qHTS for Inhibitors of the Functional Ribonucleoprotein Complex (vRNP) of Lymphocytic Choriomeningitis Arenaviruses (LCMV): LCMV Primary Screen - GLuc reporter signal (AID 1347086). For activity change, negative = inhibition: % is set by controls: 0 for no effect and ±100 for the full control effect. Note: nearly all actives have a fitted effect of over 70% in size. Note: potency is the fitted concentration of half-maximal effect.
Test [3] is described as follows: Cytotoxicity counterscreen for inhibitors of SARS-CoV-2 cell entry (AID 1645845). Note: nearly all actives have a fitted effect of over 50% in size. In outline: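 ATP-content luminescence (ATPLite 1step, 15 min RT) read after 48 h compound exposure of Expi293F cells stably expressing human ACE2; normalized to cells-only wells and media-only wells.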
Test [4] can be described thus: Primary qHTS to identify inhibitors of SARS-CoV-2 cell entry (AID 1645846). Note: nearly all actives have a fitted effect of over 45% in size. Note: potency is the fitted concentration of half-maximal effect. Particulars: activity change, negative = inhibition: at 57.1 µM (top of the series) unless noted. In outline: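 Data are normalized to wells receiving SARS-CoV-2-S pseudoparticles and those given bald particles. Entry signal was luciferase luminescence in stable hACE2 Expi293F cells, 48 hr post-infection, after 1 hr compound pretreatment.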

Test [5] deals with Alpha-galactosidase (Coffea arabica) (UniProt Q42656). Description: Counterscreen for Glucocerebrosidase Inhibitors: qHTS Assay for Coffee Bean alpha-Galactosidase at pH 4.5 (AID 957; active = well fitted curve in the direction sought with a large enough effect; an effect the other way counts as inactive or inconclusive;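 note: plate controls were enzyme alone for no effect and no enzyme for full effect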). In short, it runs like this: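 Quantitative HTS of compounds (0.7 nM to 77 uM) against coffee bean alpha-galactosidase at pH 4.5, measuring 4-methylumbelliferone fluorescence released from 80 uM substrate.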

Test [6] shares this target. Description: Counterscreen for Glucocerebrosidase Inhibitors: qHTS Assay for Coffee Bean alpha-Galactosidase at pH 5.9 (AID 998; active = well fitted curve in the direction sought with a large enough effect; an effect the other way counts as inactive or inconclusive;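 note: plate controls were uninhibited enzyme for no effect and no-enzyme basal signal for full effect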). In short, it runs like this:
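Fluorogenic 4-MU substrate hydrolysis, 80 uM substrate and 2 nM coffee bean alpha-galactosidase, pH 5.9 citrate buffer, 20 min at room temperature, then NaOH/glycine stop. Titration 0.7 nM–77 uM, normalized to no-enzyme and enzyme controls, AC50 via Hill equation.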

Test [7] can be described thus: Validation screen for inhibitors of Lassa infection (AID 463096). Note: % is set by controls: 0 for no effect and ±100 for the full control effect.
Test [8] is described as follows: Inducers of the Endoplasmic Reticulum Stress Response (ERSR) in human glioma: Validation (AID 504836; active = well fitted curve in the direction sought with a large enough effect; an effect the other way counts as inactive or inconclusive; note: 0% is about no effect). In short, it runs like this:
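ERSR induction read as luciferase luminescence (Bright-Glo, 10 min at room temperature) in stably transfected human U87-MG glioma cells exposed to compounds for 16 h, using GRP78 as sensor.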

Test [9] is described as follows: qHTS profiling of the MIPE4 collection as inhibitors of Plasmodium falciparum (3D7) proliferation (AID 743344; call rule not given here;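 note: scaled between DMSO vehicle wells and 0.29 µM artemisinin as full inhibition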). Particulars: P. falciparum 3D7 in erythrocytes, SYBR Green DNA fluorescence, 72 h; at 28.5 µM (top of the series) unless noted. In outline: (§1)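 Parasite DNA was quantified by SYBR Green I fluorescence (ex 485, em 535 nm) after overnight lysis in saponin/Triton buffer at room temperature. Cultures at 0.3% parasitemia and 2.5% hematocrit were first exposed to compound for 72 h at 37 C; signals were normalised to artemisinin (0.29 uM) and vehicle wells.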

The nature of test [10]: qHTS profiling of the MIPE4 collection as inhibitors of Plasmodium falciparum (DD2) proliferation (Rep 2) (AID 743346; call rule not given here). The following applies: P. falciparum Dd2 in erythrocytes, SYBR Green DNA, 72 h; at 28.5 µM (top of the series) unless noted. In outline:
as §1

The target of test [11] is Voltage-gated inwardly rectifying potassium channel KCNH2 (Homo sapiens) (UniProt Q12809). Description: qHTS Assay for Small Molecule Inhibitors of the Human hERG Channel Activity (AID 588834; active = well fitted curve in the direction sought with a large enough effect; an effect the other way counts as inactive or inconclusive;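 note: potency is the fitted concentration of half-maximal effect; lower thallium flux fluorescence means stronger hERG block; nearly all actives have a fitted effect of over 50% in size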). In outline:
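Cells were infected with hERG-BacMam virus for 4 hrs at room temperature, grown overnight, then seeded at 2000/well. After dye loading and roughly 10 min compound treatment, thallium influx was triggered and fluorescence recorded.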

Test [12] in a line: qHTS for Inhibitors of the Functional Ribonucleoprotein Complex (vRNP) of Lassa (LASV) Arenavirus: Viability assay - alamar blue signal for LASV Primary Screen (AID 1347083; calls by dose curve; tested in HEK293 reporter line; note: potency is the fitted concentration of half-maximal effect; nearly all actives have a fitted effect of over 80% in size).
For test [13], the target named is Rap guanine nucleotide exchange factor 3 (Homo sapiens) (UniProt O95398). Description: Confirmatory qHTS for agonist of cAMP-regulated guanine nucleotide exchange factor 3 (EPAC1) (AID 1645881; active = well fitted curve in the direction sought with a large enough effect; an effect the other way counts as inactive or inconclusive;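 note: EPAC1 catalysed release of BODIPY-GDP from Rap1B seen as fluorescence loss; 100% = effect of cAMP agonist control; nearly all actives have a fitted effect of over 75% in size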).
Test [14] deals with Rap guanine nucleotide exchange factor 4 (Homo sapiens) (UniProt Q8WZA2). Description: Confirmatory qHTS for agonist of cAMP-regulated guanine nucleotide exchange factor 4 (EPAC2) (AID 1645884; active = well fitted curve in the direction sought with a large enough effect; an effect the other way counts as inactive or inconclusive;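 note: nucleotide exchange releases bodipy-GDP from Rap1 and this lowers its fluorescence; % is set by controls: 0 for no effect and ±100 for the full control effect; nearly all actives have a fitted effect of over 65% in size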).
For test [15] the target is unchanged. Description: Confirmatory qHTS for antagonist of cAMP-regulated guanine nucleotide exchange factor 4 (EPAC2) (AID 1645885; active = well fitted curve in the direction sought with a large enough effect; an effect the other way counts as inactive or inconclusive; note: % is set by controls: 0 for no effect and ±100 for the full control effect; nearly all actives have a fitted effect of over 25% in size).
Test [16] deals with Rap guanine nucleotide exchange factor 3 (Homo sapiens) (UniProt O95398). Description: Counterscreen qHTS for antagonist of cAMP-regulated guanine nucleotide exchange factor 3 (EPAC1) (AID 1645888; active = well fitted curve in the direction sought with a large enough effect; an effect the other way counts as inactive or inconclusive;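 note: fluorescence loss as bound BODIPY-GDP is released from Rap1B; % of control where 0% means no effect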). In short, it runs like this:
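Rap1B-BODIPY-GDP 250 nM + GDP 50 uM; cpds 7-pt, final 9.74 nM–152 uM (activator mode) or from 7.32 nM upwards (inhibitor mode); RT; FI 480/540 nm at 5 and 30 min, then ± cAMP, reread.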

Records with an inconclusive call do not appear. Calls of active or inactive are those of the source. Unless noted, calls come from the whole dose curve.

Sequence of Alpha-galactosidase (Coffea arabica) (Q42656 whole entry, looked up): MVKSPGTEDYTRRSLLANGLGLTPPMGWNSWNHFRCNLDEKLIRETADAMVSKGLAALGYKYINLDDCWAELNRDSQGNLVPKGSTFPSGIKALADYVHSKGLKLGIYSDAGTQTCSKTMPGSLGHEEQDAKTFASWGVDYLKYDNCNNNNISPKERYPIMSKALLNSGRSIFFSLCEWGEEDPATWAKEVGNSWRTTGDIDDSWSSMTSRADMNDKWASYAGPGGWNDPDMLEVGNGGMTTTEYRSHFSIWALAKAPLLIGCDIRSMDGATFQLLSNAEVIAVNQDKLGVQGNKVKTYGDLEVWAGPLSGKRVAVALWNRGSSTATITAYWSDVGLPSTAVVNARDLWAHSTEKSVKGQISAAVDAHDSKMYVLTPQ
Sequence of Nucleoprotein (Lymphocytic choriomeningitis virus (strain Armstrong)) (P09992 whole entry, looked up): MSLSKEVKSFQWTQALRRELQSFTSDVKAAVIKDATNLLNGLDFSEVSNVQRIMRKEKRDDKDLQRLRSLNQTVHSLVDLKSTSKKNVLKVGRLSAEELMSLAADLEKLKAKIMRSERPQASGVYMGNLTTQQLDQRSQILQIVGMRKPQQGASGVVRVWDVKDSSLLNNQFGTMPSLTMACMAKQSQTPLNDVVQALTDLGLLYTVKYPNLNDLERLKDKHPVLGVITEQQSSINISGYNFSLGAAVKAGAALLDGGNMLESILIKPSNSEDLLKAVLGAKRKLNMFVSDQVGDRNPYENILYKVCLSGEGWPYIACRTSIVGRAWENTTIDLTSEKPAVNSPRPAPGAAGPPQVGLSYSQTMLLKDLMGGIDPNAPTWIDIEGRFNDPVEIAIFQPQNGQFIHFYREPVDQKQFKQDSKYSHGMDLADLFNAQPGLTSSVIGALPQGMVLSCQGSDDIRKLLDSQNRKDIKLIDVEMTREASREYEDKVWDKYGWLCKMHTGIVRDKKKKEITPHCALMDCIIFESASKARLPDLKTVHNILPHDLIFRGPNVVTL
Sequence of Rap guanine nucleotide exchange factor 3 (Homo sapiens) (O95398 whole entry, looked up): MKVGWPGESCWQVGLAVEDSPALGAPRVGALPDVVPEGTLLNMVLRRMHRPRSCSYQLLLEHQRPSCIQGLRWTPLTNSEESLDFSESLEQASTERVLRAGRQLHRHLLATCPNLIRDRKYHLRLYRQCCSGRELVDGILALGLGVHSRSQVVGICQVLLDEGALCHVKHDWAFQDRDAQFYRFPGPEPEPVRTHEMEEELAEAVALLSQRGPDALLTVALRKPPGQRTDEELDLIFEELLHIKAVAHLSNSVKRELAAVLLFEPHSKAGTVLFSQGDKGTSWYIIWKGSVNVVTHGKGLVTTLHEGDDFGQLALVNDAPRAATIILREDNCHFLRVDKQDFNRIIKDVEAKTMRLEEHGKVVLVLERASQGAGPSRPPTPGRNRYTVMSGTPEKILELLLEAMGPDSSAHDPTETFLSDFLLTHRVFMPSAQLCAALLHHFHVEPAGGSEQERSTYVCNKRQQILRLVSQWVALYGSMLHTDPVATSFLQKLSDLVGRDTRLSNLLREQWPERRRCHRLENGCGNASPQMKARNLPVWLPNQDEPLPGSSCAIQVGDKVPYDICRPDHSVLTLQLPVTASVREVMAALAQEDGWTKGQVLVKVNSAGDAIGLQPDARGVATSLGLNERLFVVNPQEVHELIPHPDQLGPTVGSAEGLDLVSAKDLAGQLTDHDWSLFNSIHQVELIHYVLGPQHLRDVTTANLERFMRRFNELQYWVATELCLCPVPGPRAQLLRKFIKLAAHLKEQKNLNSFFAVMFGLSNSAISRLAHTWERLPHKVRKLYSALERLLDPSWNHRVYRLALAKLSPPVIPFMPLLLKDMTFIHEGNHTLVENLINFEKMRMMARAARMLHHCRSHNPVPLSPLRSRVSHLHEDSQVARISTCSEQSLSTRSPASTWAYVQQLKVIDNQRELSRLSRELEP
Sequence of Rap guanine nucleotide exchange factor 4 (Homo sapiens) (Q8WZA2 whole entry, looked up): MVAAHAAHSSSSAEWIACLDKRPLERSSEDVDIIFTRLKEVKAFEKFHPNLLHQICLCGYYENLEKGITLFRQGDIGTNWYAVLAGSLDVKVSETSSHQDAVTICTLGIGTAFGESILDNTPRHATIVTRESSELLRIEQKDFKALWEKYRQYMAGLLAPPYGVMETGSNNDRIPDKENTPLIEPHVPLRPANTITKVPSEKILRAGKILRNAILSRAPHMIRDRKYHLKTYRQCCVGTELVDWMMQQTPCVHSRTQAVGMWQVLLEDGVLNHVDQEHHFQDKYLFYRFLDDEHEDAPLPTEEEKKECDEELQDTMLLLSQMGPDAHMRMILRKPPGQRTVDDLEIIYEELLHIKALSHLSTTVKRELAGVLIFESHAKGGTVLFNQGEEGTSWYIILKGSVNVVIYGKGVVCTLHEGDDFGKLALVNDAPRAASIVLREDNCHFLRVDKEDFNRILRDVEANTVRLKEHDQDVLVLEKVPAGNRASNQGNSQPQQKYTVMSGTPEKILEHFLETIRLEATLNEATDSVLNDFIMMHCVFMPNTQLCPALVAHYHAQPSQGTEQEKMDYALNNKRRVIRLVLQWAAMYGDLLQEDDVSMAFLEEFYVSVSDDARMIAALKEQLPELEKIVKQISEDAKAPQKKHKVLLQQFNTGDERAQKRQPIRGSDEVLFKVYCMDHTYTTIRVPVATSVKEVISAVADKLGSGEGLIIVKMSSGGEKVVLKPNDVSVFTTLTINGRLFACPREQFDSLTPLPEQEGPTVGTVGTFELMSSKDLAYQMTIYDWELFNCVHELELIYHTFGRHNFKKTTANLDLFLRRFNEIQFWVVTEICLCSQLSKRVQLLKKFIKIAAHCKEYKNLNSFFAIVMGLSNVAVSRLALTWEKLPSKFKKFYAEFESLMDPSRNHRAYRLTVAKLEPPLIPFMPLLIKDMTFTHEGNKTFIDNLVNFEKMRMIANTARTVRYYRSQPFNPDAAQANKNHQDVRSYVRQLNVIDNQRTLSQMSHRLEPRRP
Sequence of Voltage-gated inwardly rectifying potassium channel KCNH2 (Homo sapiens) (Q12809 whole entry, looked up): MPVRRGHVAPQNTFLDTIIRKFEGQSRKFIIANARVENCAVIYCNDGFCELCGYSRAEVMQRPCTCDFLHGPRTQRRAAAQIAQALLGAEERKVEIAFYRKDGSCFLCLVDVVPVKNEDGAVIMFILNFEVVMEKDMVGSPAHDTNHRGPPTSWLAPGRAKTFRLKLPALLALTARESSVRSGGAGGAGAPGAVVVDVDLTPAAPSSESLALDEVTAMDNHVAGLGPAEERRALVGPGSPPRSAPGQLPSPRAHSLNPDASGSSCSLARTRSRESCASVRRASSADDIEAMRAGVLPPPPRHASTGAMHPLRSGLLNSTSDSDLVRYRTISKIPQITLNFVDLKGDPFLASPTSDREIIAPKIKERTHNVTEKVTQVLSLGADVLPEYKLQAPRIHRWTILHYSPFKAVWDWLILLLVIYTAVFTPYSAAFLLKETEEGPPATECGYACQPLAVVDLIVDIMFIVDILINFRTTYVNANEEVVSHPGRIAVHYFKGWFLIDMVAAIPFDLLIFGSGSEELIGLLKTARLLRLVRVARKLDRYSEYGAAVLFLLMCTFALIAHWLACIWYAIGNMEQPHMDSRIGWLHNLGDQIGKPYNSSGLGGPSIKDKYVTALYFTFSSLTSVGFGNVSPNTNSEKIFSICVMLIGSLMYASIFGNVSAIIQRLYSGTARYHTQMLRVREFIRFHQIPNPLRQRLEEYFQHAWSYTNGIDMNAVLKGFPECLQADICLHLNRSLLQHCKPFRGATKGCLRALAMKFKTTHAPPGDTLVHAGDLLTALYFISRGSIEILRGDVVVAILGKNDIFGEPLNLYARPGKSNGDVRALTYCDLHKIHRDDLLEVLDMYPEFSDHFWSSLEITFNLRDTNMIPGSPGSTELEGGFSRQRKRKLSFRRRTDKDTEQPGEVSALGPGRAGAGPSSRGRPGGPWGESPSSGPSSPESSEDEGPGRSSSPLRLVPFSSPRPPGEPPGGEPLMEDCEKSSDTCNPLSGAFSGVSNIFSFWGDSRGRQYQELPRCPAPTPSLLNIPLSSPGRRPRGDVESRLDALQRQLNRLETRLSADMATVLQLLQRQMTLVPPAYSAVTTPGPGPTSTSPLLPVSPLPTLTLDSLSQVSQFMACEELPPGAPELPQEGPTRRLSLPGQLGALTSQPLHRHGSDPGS

Turning to `O=C1CSC(=O)N1C(CCc1ccncc1)COc1ccc(-c2cccc([N+](=O)[O-])c2)cc1` (stereo unspecified), the Potency was 17.2 µM (active) in test [1] and 7.69 µM (active) in test [2].

As to `O=C(NOCC(O)CO)c1cc(Br)c(F)c(F)c1Nc1ccc(I)cc1F` (stereo unspecified), the Potency result in test [1], in test [2] and in test [3] was “inactive” throughout. Moreover, the activity change, negative = inhibition in test [4] was -16.5%.

As for `N=c1ccn2c(n1)O[C@H]1[C@@H](O)[C@@H](CO)O[C@H]12`, the Potency result in test [1], in [2] and in test [3] was “inactive” in each case. In test [4], the Potency was 10 µM (active).

As to `Brc1c(Br)c(Br)c2[nH]cnc2c1Br`, the Potency entry in test [1] and in test [2] was “inactive” in each case.

As to `COc1cc(C(C)C)c(Oc2cnc(NC(CO)CO)nc2N)cc1I`, the Potency entry in test [1], in test [2], in [3] and in test [4] was “inactive” each time.

For the compound `CN(C)c1nc2c(Br)c(Br)c(Br)c(Br)c2[nH]1`, the compound was called inactive in test [5], in test [6] and in test [8]. Further, the Potency entry in test [7], in test [1] and in test [2] was “inactive” throughout.

In the case of `c1ccc(-c2oc3ncnc(NC[C@@H]4CCCO4)c3c2-c2ccccc2)cc1`, the Potency entry in [1] and in test [2] was “inactive” in each case. For the same compound, the activity change, negative = inhibition in test [4] is -93.9%.

With `COc1ccc2c3c1OC1C[C@@H](O)C=C[C@@]31CCN(C)C2` (stereo partly specified), in [9], the parasite growth, % of DMSO control was 89.5%. The parasite growth, % of control (lower = inhibition) in test [10] came to 65.2%. Further, in [1], the Potency entry is “inactive”.

Turning to `CCOC(=O)C1=C(C)NC(C)=C(C(=O)OCC)C1c1c(F)c(F)c(F)c(F)c1F`, in test [8], the compound was classed as inactive. Further, the Potency result in test [1] is “inactive”.

With `O[Si](CCCN1CCCCC1)(c1ccc(F)cc1)C1CCCCC1` (stereo unspecified), in [8], the outcome was inactive. Besides, the Potency in test [11] was 14.1 µM (active). Moreover, the Potency result in test [1] was “inactive”.

Regarding `C=C1C(=O)C=C[C@]2(C)C[C@@H]3OC(=O)[C@](C)(O)[C@H]3C[C@@H]12`, the Potency in test [12] is 14.1 µM (active).

Consider `O=Nc1c(-c2c(O)[nH]c3ccccc23)[nH]c2ccccc12`, for which the compound was called inactive in test [6]. The Potency entry in test [1] was “inactive”.

With `COc1cc2c(cc1OC)-c1c(OC)c(OC)cc3c1C(C2)N(C)CC3` (stereo unspecified), the Potency result in [1] and in [15] was “inactive” throughout. Moreover, the result in test [13], in test [14] and in [16] was inactive.

The record behind these values is PubChem BioAssay (NCATS).
